# Source: PubChem (several laboratories)
# NOD2 RIPK2 PPI: NOD2-RIPK2 protein interaction inhibition; O43353; CHO BLA complementation NOD2-RIPK2, CCF4 ratio; inhibition, % at 4.98 µM; 360,000 tested, 0.38% active; in the data active means inhibition above about 21%;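 further: 0% = vehicle only and 100% = reference blocker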
# B2AR ag: human beta-2 adrenergic receptor agonism by FAP; 340,000 tested, 0.43% active; P07550; response, % (test concentration not listed); Am2.2-beta2AR cells, FAP receptor internalization, flow cytometry;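 active means response above a set limit, near 3 SD of response in nonfluorescent compounds, cut at about 42% in these data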
# Target sequence (P07550 whole entry, looked up): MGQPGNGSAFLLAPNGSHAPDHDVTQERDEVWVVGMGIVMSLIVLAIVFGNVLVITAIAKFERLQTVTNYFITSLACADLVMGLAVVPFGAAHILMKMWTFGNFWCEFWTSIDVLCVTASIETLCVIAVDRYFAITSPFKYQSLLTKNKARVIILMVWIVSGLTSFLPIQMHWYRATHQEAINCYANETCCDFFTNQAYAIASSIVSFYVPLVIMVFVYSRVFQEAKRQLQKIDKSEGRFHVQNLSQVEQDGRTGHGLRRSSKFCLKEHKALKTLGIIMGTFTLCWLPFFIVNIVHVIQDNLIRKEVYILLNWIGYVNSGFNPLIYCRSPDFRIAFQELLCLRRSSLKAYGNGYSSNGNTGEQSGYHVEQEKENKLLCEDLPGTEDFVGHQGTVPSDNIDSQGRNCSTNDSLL
# TLR4 MyD88 comp: inhibitors of human TLR4-MyD88 binding; inhibition, % at 8.4 µM; 200,000 tested, 0.18% active; O00206+Q99836; HeLa CL3-4 TLR4/MyD88 BLA complementation, FRET ratio; in the data active means inhibition above about 25%;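 further: 0% = vehicle and 100% = reference inhibitor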
# ABHD5 PLIN5 PPI: inhibitors of human ABHD5-perilipin-5 interaction; AID 602281; inhibition, % at 4 µM; Split G. princeps luciferase complementation, luminescence, 4 h; 360,000 tested, 0.78% active;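 active means inhibition above the mean inhibition across every tested compound plus 3 SD, cut at about 22% in these data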;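 further: 0% = DMSO only wells and the 100% control is not disclosed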
# TLR9-MyD88 inh: blocks human TLR9 binding to MyD88 | Q9NR96+Q99836 | CHO BLA complementation TLR9-MyD88, CCF4 FRET ratio | inhibition, % at 4.98 µM | 340,000 tested, 0.21% active | AID 504734;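 active means inhibition above the mean over all tested compounds plus 3 SD, cut at about 21% in these data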;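 further: 0% = DMSO only wells and 100% = clavulanate BLA inhibitor control wells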
# NTR1 ag: NTR1 (human) agonism | P30989 | AID 493036 | 330,000 tested, 0.17% active | NTR1-U2OS beta-arrestin-GFP spot imaging, agonist mode | activation, % at 20 µM;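 active means activation at or above 40% of the spot to cytoplasm intensity ratio, with at least 20 cells analyzed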;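 further: 0% = DMSO without peptide and 100% = 100 nM NTR1 peptide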
# The depositor's hits bear a star; . = no result given; ! = a repeat was not active. Shown are actives, neighbours in structure and some others; about 1.5% of the full set was active somewhere.
SMILES,NOD2 RIPK2 PPI,B2AR ag,TLR4 MyD88 comp,ABHD5 PLIN5 PPI,TLR9-MyD88 inh,NTR1 ag
Oc1ccccc1-c1nc(NCCN2CCOCC2)c2ccccc2n1,13.2,25.9,3.8,22.3*,-1.7,0.2
N#CCc1c(C#N)c(N)nc(N2CCOCC2)c1C#N,3.2,-7.3,.,22.4*,-7.6,7.4
Oc1c(CN2CCOCC2)cc(CN2CCOCC2)cc1CN1CCOCC1,-8.3,-6.9,.,4.9,1.3,.
O=S(=O)(O)c1cccc2c(N=Nc3ccc(O)c4ncccc34)cccc12,0.8,1.5,.,35.9*,14.6,.
CCOc1cc(/C=N/NC(=O)c2ccc(CN3CCOCC3)cc2)ccc1OC,1.9,3.2,5.8,2.0,-4.0,0.9
CN(C)c1ncc(C2=C(Cl)C(=O)C(N3CCCC3)=C(Cl)C2=O)s1,-11.6,75.7*,4.2,-2.4,2.2,0.6
N#Cc1cc(Oc2ccc3ccccc3c2)c(-n2nnc3ccccc32)cc1C#N,0.2,48.4*,7.0,-2.7,-1.7,-0.6
Cc1cc(NC(=O)c2ccc3c(c2)OCCO3)ccc1NC(=O)c1ccco1,-7.4,-5.2,-1.6,2.9,.,-0.3
O=C(O)c1cc(-c2ccco2)nc2ccc(Br)cc12,-11.3,2.9,7.9,29.0*!,-4.3,-0.3
CCOC(=O)Nc1ccc2c(c1)N(C(=O)N1CCN(C)CC1)c1ccccc1S2,-1.8,5.2,-2.7,10.7,-10.2,-0.1
COc1cccc(C2=CC(c3ccc(N(C)C)cc3)n3ncnc3N2)c1 (centres undefined),.,.,-3.0,.,.,-2.1
Cc1cccc2c1c1ccc3c(c1n2C)C(=O)C=CC3=O,-1.3,88.5*,.,-10.0,-1.3,.
CCc1nc2ccc(C(=O)N(CC)CCN(C)C)cn2c1N(C)C(=O)C1CCCCC1,-2.4,.,.,2.4,.,.
COc1ccc(C(C[N+](=O)[O-])C2(c3ccc(OC)c(OC)c3)C(=O)c3ccccc3C2=O)cc1 (centres undefined),81.5*,50.6*,15.5,83.8*,18.6,.
O=C(Nc1ccc(Cl)cc1Cl)c1cccc(N2C(=O)C=CC2=O)c1,6.3,70.6*,.,14.7,3.5,4.3
CC1(C(=O)NS(=O)(=O)Cc2ccccc2C(F)(F)F)CCN1C(=O)Cc1ccsc1 (centres undefined),-9.9,.,.,-0.2,.,.
CN(C)C=NC(=O)c1[nH]c2ccc(Cl)cc2c1-c1ccccc1,-6.4,49.1*,.,-3.3,4.0,38.5
C/C(=N\NC(=O)c1cccnc1)c1cccc([N+](=O)[O-])c1,-7.1,4.2,-4.0,3.3,-5.3,-0.5
COc1ccc(Nc2cc(C)nc(NCc3ccccc3)n2)cc1,-0.8,19.3,.,22.2*,.,10.8
Cc1ccc(F)c(S(=O)(=O)NC(=O)C2(C)CCN2C(=O)Cc2ccsc2)c1 (centres undefined),-6.6,.,.,-2.7,.,.
O[C@@H]1[C@@H](O)C=C2CCN3Cc4cc5c(cc4[C@H]1C23)OCO5 (some centres undefined),6.3,60.7*,.,7.0,1.7,14.3
Cc1c(C(=O)N/N=C/c2cccnc2)sc(=S)n1C,-7.3,42.4*,-2.9,-2.6,-1.3,2.9
CC(C)(C)C1=CC(=O)C(=O)C(C(C)(C)C)=C1,-12.3,110.0*,-1.5,1.0,-3.5,-2.1
O=C(COc1cc2oc(=O)c3c(c2cc1Cl)CCC3)Nc1ccc(CN2CCOCC2)cc1,-0.5,42.3*,.,6.4,1.4,-0.3
COC(=O)[C@]12CCCCC=C1N(Cc1ccco1)C(=O)[C@H](CC(=O)NCC13CC4CC(CC(C4)C1)C3)C2,1.7,.,.,7.8,.,.
C/C=C\C=C/C(=O)Nc1cccc(C2=NOC3(C2)C[C@@H](C(N)=O)N(C(=O)COc2ccc(Cl)cc2)C3)c1 (some centres undefined),-1.2,3.6,.,0.3,-6.8,16.3
Oc1cc(O)c(CN2CCOCC2)cc1CN1CCOCC1,-1.4,-3.1,.,22.4*,4.5,.
CCOc1ccc2nc(N3CCOCC3)nc(C)c2c1,-1.1,-3.0,11.7,-3.5,-8.6,0.2
